Sampled rows, rich in hits. Any-hit rate of the full collection: about 12%.
HP1b binding inh = inhibitors of HP1-beta chromodomain binding to methylated histone tails; P83916; Potency, µM (doses to about 114 µM), for inactives: top-dose activity change, negative = inhibition, most hits filed as inhibitors; AlphaScreen HP1-beta / biotin-H3K9me3 peptide binding; 390,000 compounds, 0.56% hits; note: nearly all actives have a fitted effect of over 70% in size
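Compound inhibition of the preformed complex between 50 nM HP1-beta and 50 nM biotinylated H3K9me3 peptide was read by AlphaScreen. Buffer was PBS pH 7.4 with 0.01% Tween-20. Incubations ran 30 min at room temperature, with 10 ug/mL donor/acceptor beads.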
JMJD2A Tudor = JMJD2A Tudor domain (human) inhibition. AlphaScreen JMJD2A-Tudor / H3K4me3 peptide binding. Potency, µM (top dose mostly 114 µM), for the others: at the top dose activity change, negative = inhibition, usual class: inhibitors. 390,000 compounds, 4.4% hits. O75164; note: % is set by controls: 0 for no effect and ±100 for the full control effect; nearly all actives have a fitted effect of over 50% in size
Target sequence (O75164 whole entry, looked up, the tested form may be a part): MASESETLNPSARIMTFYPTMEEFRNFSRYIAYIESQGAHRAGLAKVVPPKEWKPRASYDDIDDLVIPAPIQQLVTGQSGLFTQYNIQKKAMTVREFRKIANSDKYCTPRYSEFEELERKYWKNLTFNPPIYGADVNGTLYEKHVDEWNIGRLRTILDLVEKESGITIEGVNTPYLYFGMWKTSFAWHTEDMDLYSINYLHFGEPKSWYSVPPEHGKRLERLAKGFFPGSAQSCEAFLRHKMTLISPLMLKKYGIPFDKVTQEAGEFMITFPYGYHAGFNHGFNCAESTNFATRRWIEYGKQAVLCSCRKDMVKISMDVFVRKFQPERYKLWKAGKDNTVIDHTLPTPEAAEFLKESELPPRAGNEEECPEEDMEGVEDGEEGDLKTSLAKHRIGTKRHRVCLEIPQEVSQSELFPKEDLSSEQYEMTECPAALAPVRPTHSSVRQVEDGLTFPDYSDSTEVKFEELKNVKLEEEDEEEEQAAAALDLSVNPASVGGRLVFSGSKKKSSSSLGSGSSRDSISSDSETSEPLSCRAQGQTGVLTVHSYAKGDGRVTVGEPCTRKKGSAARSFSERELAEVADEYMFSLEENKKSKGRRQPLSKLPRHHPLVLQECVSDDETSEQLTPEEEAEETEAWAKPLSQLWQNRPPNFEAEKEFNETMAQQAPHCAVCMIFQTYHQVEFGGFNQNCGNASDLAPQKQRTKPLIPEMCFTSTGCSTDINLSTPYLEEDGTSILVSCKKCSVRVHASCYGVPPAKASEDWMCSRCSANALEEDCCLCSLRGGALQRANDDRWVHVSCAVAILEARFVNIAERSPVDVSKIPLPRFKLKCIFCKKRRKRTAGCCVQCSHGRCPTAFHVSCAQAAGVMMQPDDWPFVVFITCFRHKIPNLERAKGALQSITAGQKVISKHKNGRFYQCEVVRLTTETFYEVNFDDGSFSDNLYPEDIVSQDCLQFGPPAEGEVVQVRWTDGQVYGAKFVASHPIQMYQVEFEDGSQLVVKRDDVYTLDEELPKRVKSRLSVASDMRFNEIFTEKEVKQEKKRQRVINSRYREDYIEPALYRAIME
G9a block = inhibitors of human histone lysine methyltransferase G9a | 350,000 compounds, 8.8% hits | G9a H3K9 monomethylation, AlphaScreen, 2 h | AID 504332 | Potency, µM (series often up to 102 µM), for the others: top-dose activity, negative = inhibition, most hits filed as inhibitors; note: % is set by controls: 0 for no effect and ±100 for the full control effect; nearly all actives have a fitted effect of over 75% in size
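AlphaScreen detection with an anti-monomethyl H3K9 antibody quantified product after a 2 h room-temperature reaction containing 500 nM biotinylated H3K9 peptide, 20 µM SAM and 20 nM enzyme, which had been preincubated 15 min with compound.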
BAZ2B block = BAZ2B (human) inhibition. Q9UIF8. AlphaScreen BAZ2B-H3K14Ac peptide displacement. Potency, µM (top dose mostly 114 µM), for the others: at the highest dose activity change, negative = inhibition, hits mostly inhibitors. 360,000 compounds, 4.4% hits. AID 504333; note: % is set by controls: 0 for no effect and ±100 for the full control effect; nearly all actives have a fitted effect of over 60% in size
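Compounds, titrated to a top concentration of 110 uM, were incubated 30 min at room temperature with preformed BAZ2B/acetyl-K14 H3 peptide complex (50 nM each). Proximity signal was measured by AlphaScreen after 20 min with beads.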
L3MBTL1 inh = L3MBTL1 (human) inhibition. Potency, µM (series often up to 57.1 µM), for inactives: top-dose activity, negative = inhibition, usual class: inhibitors. Q9Y468. AlphaScreen L3MBTL1–H3K9me1 peptide binding. 230,000 compounds, 0.66% hits. AID 485360; note: % is set by controls: 0 for no effect and ±100 for the full control effect; nearly all actives have a fitted effect of over 60% in size
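L3MBTL1 50 nM + b-AHA-H3(1-15)K9me1 75 nM, 30 min RT; compound added, 30 min RT; streptavidin donor/Ni-chelate acceptor beads 10 ug/mL each final, 30 min RT dark; AlphaScreen read.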
Sfp inh = Sfp phosphopantetheinyl transferase inhibition | Biochemical Sfp PPTase activity, qHTS | Potency, µM, for the others: largest response in the series, negative = inhibition, hits mostly inhibitors | 310,000 compounds, 3.5% hits | AID 1490;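 note: the enzyme is Sfp with the accession as filed and its product quenches rhodamine fluorescence; 0% = enzyme reaction without inhibitor and -100% = no enzyme wells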
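Reaction rates are the 30-min fluorescence difference (ex 525, em 598 nm) in wells containing 15 nM Sfp, 5 uM rhodamine-CoA and 12.5 uM BHQ-2-YbbR at pH 7.6 with 10 mM MgCl2.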
* = called active by the depositor; [ ] = remark or other dose. Calls come from the whole dose curve; as a rule, active = well fitted curve in the direction sought with a large enough effect; inconclusive = small, poorly fitted or top-dose-only effect, or another doubt; inactive = no such curve, though single readings can be large; an effect the other way counts as inactive or inconclusive. Potency is the fitted concentration of half-maximal effect.

How did COc1ccc(/C=N/n2c(-c3ccccc3)n[nH]c2=S)cc1 do in these assays?
HP1b binding inh: -16%; JMJD2A Tudor: 25µM*; G9a block: 1.4µM*; BAZ2B block: inconclusive; L3MBTL1 inh: -3%; Sfp inh: -6%

What do the screens show for `Cc1c(O)ccc2c1OCO2`?
Sfp inh: 7%

How did O=C(Nc1ccccc1)N1CC2(CCN(C(=O)c3cccc(F)c3)CC2)C1 do in these assays?
G9a block: 8%[12.7 µM]; Sfp inh: 7%

What do the screens show for `CCN1CCCc2cc(CN(CCN3CCOCC3)C(=S)Nc3ccc(OC)cc3)ccc21`?
HP1b binding inh: 24%; JMJD2A Tudor: -20%; G9a block: 2%[59 µM]; BAZ2B block: -29%; Sfp inh: 21%

How did CCOC(=O)C(Sc1cc(-c2ccccc2)nc2ncnn12)C(C)=O (centres undefined) do in these assays?
HP1b binding inh: 36%; JMJD2A Tudor: -15%; G9a block: 7%; BAZ2B block: -16%; L3MBTL1 inh: -4%; Sfp inh: -19%

What do the screens show for `CC12CCC(C(=O)N(CSC(=S)N/N=C\c3ccccc3O)C1=O)C2(C)C` (centres undefined)?
HP1b binding inh: -15%; JMJD2A Tudor: 40µM*; G9a block: 4.5µM*; BAZ2B block: 2.8µM*; L3MBTL1 inh: 5.6µM*; Sfp inh: 38%

How did Cc1c(C(=O)Nc2cccc(C#N)c2)sc2nc3n(c(=O)c12)CCCCC3 do in these assays?
HP1b binding inh: 36%; JMJD2A Tudor: -12%; G9a block: inconclusive; BAZ2B block: 50µM*

How did CC(=O)NCCNc1ncnc2ccc(-c3ccccc3C(F)(F)F)cc12 do in these assays?
G9a block: -39%[0.501 µM]; Sfp inh: 30%

What do the screens show for `Cc1ccc(NC(=O)c2c(C)nc3sc(C(=O)Nc4ccc(F)cc4)c(N)c3c2-c2ccc(Cl)cc2)c(C)c1`?
HP1b binding inh: 40%; JMJD2A Tudor: -5%; G9a block: 9%[59 µM]; BAZ2B block: 6%

What do the screens show for `CCc1ccccc1OCC(=O)Nc1ccc(N2CCCC2)cc1C`?
HP1b binding inh: 7%; JMJD2A Tudor: inconclusive; G9a block: 3.2µM*; BAZ2B block: inconclusive; L3MBTL1 inh: -18%

How did O=C(C1CCN(S(=O)(=O)Cc2ccccc2)CC1)N1CCN(c2ccc(F)cc2)CC1 do in these assays?
HP1b binding inh: 10%; JMJD2A Tudor: -20%; G9a block: -48%[59 µM]; BAZ2B block: -19%

Results for Cc1ccccc1-c1noc(-c2ccc(NCC3CCCO3)c([N+](=O)[O-])c2)n1 (centres undefined) ?
HP1b binding inh: 14%; JMJD2A Tudor: -8%; G9a block: -29%[59 µM]; BAZ2B block: -19%

What do the screens show for `CC(C)C(C)NC(=O)COC(=O)C1CCN(S(=O)(=O)c2ccc3c(c2)OCCO3)CC1` (centres undefined)?
HP1b binding inh: 36%; JMJD2A Tudor: -2%; G9a block: 50µM*; BAZ2B block: 9%; L3MBTL1 inh: 1%

How did CCCC[C@@H]1CCCO[C@@](C(=O)NCc2ccc(S(C)(=O)=O)cc2)(C(F)(F)F)C1 do in these assays?
HP1b binding inh: 16%; JMJD2A Tudor: -9%; Sfp inh: 13%

Results for Cc1c(C2CCN(CCc3ccccc3)CC2)noc1-c1ccc(Cl)cc1 ?
G9a block: inconclusive; Sfp inh: 3%

How did CC(C)CC(=O)N1CCN(Cc2ccc(C(F)(F)F)cc2)CC1 do in these assays?
HP1b binding inh: inconclusive; JMJD2A Tudor: 28µM*; BAZ2B block: inconclusive; L3MBTL1 inh: 60%; Sfp inh: inconclusive

How did CCOc1cc([N+](=O)[O-])cc2c1C(=O)Nc1ccccc1O2 do in these assays?
HP1b binding inh: 6%; JMJD2A Tudor: -30%; G9a block: 1%; BAZ2B block: -9%; Sfp inh: 13%

How did O=C(O)Cn1c(CCS(=O)(=O)c2ccc(Br)cc2)nc2ccccc21 do in these assays?
HP1b binding inh: -3%; JMJD2A Tudor: -16%; G9a block: 45µM*; BAZ2B block: -18%; L3MBTL1 inh: inconclusive; Sfp inh: 10%

What do the screens show for `COc1ccc(OCC(=O)N/N=C/c2ccc(N(C)C)cc2)cc1`?
HP1b binding inh: 2%; JMJD2A Tudor: -34%; G9a block: 45µM*; BAZ2B block: inconclusive; Sfp inh: -2%

What do the screens show for `COc1ccc(C)cc1Nc1nc(-c2c[nH]c3ccccc23)cs1`?
HP1b binding inh: -24%[57 µM]; JMJD2A Tudor: inconclusive; G9a block: 3.2µM*; BAZ2B block: 50µM*; L3MBTL1 inh: -10%; Sfp inh: 28µM*

How did COc1ccc(C2OC34CCCCC3C(C#N)(C#N)C2(C#N)C(=N)O4)cc1 (centres undefined) do in these assays?
HP1b binding inh: 33%; JMJD2A Tudor: -22%; G9a block: 50µM*; BAZ2B block: -34%; L3MBTL1 inh: -2%; Sfp inh: -5%

What do the screens show for `Cc1ccc(OC(C)C(=O)NCC2(N3CCOCC3)CCCCC2)cc1C` (centres undefined)?
HP1b binding inh: 39%; JMJD2A Tudor: 0%; G9a block: 4%[59 µM]; BAZ2B block: -5%

What do the screens show for `Cc1ccc(/C=N/N2CCN(Cc3ccccc3)CC2)cc1`?
HP1b binding inh: -16%; JMJD2A Tudor: 79µM*; G9a block: inconclusive; BAZ2B block: inconclusive; L3MBTL1 inh: -19%; Sfp inh: 8%

Results for Cc1ccc(S(=O)(=O)NC(=O)c2cc(C)n(CCCn3ccnc3)c2C)cc1 ?
HP1b binding inh: 36%; JMJD2A Tudor: 56µM*; G9a block: inconclusive; BAZ2B block: 32µM*; L3MBTL1 inh: -5%; Sfp inh: 18%

How did CC(=O)Nc1cccc(OCc2cccc(C3Nc4ccccc4C(=O)N3Cc3ccco3)c2)c1 (centres undefined) do in these assays?
JMJD2A Tudor: 32µM*

How did COc1cccc(CNC(=O)Cc2c(C)c3ccc(OC)c(C)c3oc2=O)c1 do in these assays?
HP1b binding inh: 47%; JMJD2A Tudor: -18%; G9a block: 5%[59 µM]; BAZ2B block: -2%

What do the screens show for `O=C(CSCc1ccccc1Cl)NNC(=S)Nc1ccccc1`?
HP1b binding inh: -28%; JMJD2A Tudor: inconclusive; G9a block: 7.9µM*; BAZ2B block: -33%; L3MBTL1 inh: 0%; Sfp inh: 9%

Results for COc1cc(C2=N/C(=C\c3ccccc3)C(=O)O2)cc(OC)c1OC ?
Sfp inh: 12%

Source: PubChem BioAssay (National Center for Advancing Translational Sciences (NCATS))
